Results on 54 compounds are retold here after PubChem BioAssay AID588397 (National Center for Advancing Translational Sciences (NCATS), 2011).

Out of some 1,300 compounds screened, about 1,000 (77%) were called active. Not shown: some 7% with an inconclusive outcome. The set was probably picked from earlier hits. This is one part of the list. Unmarked numbers belong to inactive results. Calls come from the whole dose curve; as a rule, active = well fitted inhibition curve with a large enough effect; inconclusive = small, poorly fitted or top-dose-only effect; inactive = no such curve, though single readings can be large or run the other way.
% is set by controls: 0 for no effect and ±100 for the full control effect; potency is the fitted concentration of half-maximal effect.

The nature of this experiment: qHTS of small molecules that selectively kill Giardia lamblia: Hit Validation.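 Note: viability measured as ATP content by luminescence so killing lowers signal; nearly all actives have a fitted effect of over 65% in size.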 The settings on record: Giardia lamblia trophozoite viability, dose-response; series mostly up to 38.3 µM; activity change, negative = killing: at the top concentration. From the text: Giardia lamblia is a human pathogen afflicting impoverished nations, and the most common cause of outbreaks of diarrhea in the United States. Giardia has been classified by the CDC as a category B bioterrorism organism. The favored anti giardiasis drugs in the US are metronidazole or tinidazole, compounds that have undesirable side effects. Moreover, increasing resistance to drug regimes and recurrence are a concern. It is thus clear that alternative drug treatments are needed.
In a collaboration between the University of Maryland, College Park and the NIH Chemical Genomics Center, a bioluminescence Giardia viability assay based on the trophozoites' ATP content was developed. This assay is suitable for high throughput screening, and miniaturized the assay for compound screening in 1536-well plates. The goal of the project is to screen the Molecular Libraries Small Molecule Repository (MLSMR) for compounds that selectively kill Giardia trophozoites.
NIH Chemical Genomics Center [NCGC]
NIH Molecular Libraries Probe Centers Network [MLPCN]
Assay Submitter (PI): Osnat Herzberg, University of Maryland, College Park, MD.
1. Dispense 2 ul/well media
2. Dispense 23 nl/well compounds
3. Dispense 4 ul/well Giardia trophozoites at a concentration of 100 cells/well
4. Incubate 48 hrs at 37 deg C anaerobically
5. Dispense 4 ul/well ATPLite 1-Step Luminescence assay kit
6. Incubate 15-30 min at room temperature
7. Read luminescence signal on ViewLux plate reader
On the technique in general: qHTS replaces the single test concentration by a dilution series.
Take `Cc1cc([N+](=O)[O-])c2ccccc2[n+]1[O-]`: the Potency is 0.206 µM (active). As for `CC(=O)OC[C@]12CCC(C)=C[C@H]1O[C@@H]1[C@H](O)[C@@H](OC(C)=O)[C@@]2(C)[C@]12CO2`, the Potency was 5.16 µM (active). The same measure, in the same setting: the same measure for `COC1/C=C/C=C(\C)Cc2cc(O)c(Cl)c(c2)N(C)C(=O)CC(OC(=O)C(C)C)C2(C)OC2C(C)C2CC1(O)NC(=O)O2` (centres undefined): 0.46 µM (active). Regarding `COC(/C(C)=C/C=C/C(C)=C/c1coc(C)n1)C(C)C1CC(O)C2(C)OC2C=CC(C)C2CC(CC(=O)O2)CC2OC2C(=O)O1` (centres undefined), the Potency is 0.0231 µM (active).

Take `ClCCOCCCl`: the “activity change, negative = killing” value was -5.76%. As for `Cn1nc(-c2ccccc2)nc2c(=O)n(C)c(=O)nc1-2`, the Potency was 0.163 µM (active). As to `NN=C(N)N`, the “activity change, negative = killing” value is -24.8%. Regarding `Cc1ccc(-c2nc3c(=O)n(C)c(=O)nc-3n(C)n2)cc1`, the Potency was 0.103 µM (active). As for `O=c1c2ccccc2nc(/C=C/c2ccc([N+](=O)[O-])o2)n1-c1ccc(O)cc1`, the Potency is 0.29 µM (active). Consider `c1ccc2c(c1)[IH]c1ccccc1-2`, for which the Potency is 0.46 µM (active). On to `O=[N+]([O-])c1ccc(O)c([N+](=O)[O-])c1`, for which the Potency is 2.31 µM (active). Turning to `CC1=C(N2CC2)C(=O)C(CO)=C(N2CC2)C1=O`, the Potency was 0.115 µM (active). Regarding `C[C@@H]1C[C@@H]([C@H](O)CC2CC(=O)NC(=O)C2)C(=O)[C@@H](C)C1`, the Potency is 0.183 µM (active). With `COC(=O)c1nc(-c2ccc3c(n2)C(=O)C(N)=C(OC)C3=O)c(N)c(-c2ccc(OC)c(OC)c2O)c1C`, the Potency is 2.59 µM (active). As for `C[C@H]1C[C@@H](C)C(=O)[C@@H]([C@H](O)CC2CC(=O)NC(=O)C2)C1`, the Potency was 0.0729 µM (active). Consider `Cc1nnc2ccc(-c3cccc(C(F)(F)F)c3)nn12`, for which the “activity change, negative = killing” value is -28.2%. In the case of `c1ccc2c(c1)[I+]c1ccccc1-2`, the Potency is 0.146 µM (active). Turning to `Cc1nc2c(=O)n(C)c(=O)nc-2n(C)n1`, the Potency was 0.259 µM (active). Take `Fc1ccc(C2NCCc3[nH]cnc32)cc1` (centres undefined): the “activity change, negative = killing” value is 10.2%.

As for `Cc1ncc([N+](=O)[O-])n1CCOc1nonc1N`, the Potency is 1.03 µM (active). As for `CN1CCCN(c2ccc([N+](=O)[O-])nc2)CC1`, the Potency is 6.5 µM (active). As to `CC(=O)OC1(C)CC(C)C(=O)C(C(O)CC2CC(=O)NC(=O)C2)C1` (centres undefined), the Potency was 0.0183 µM (active). Regarding `CN(C)C(=O)Oc1ccc(Br)c2ccccc12`, the “activity change, negative = killing” value was 12.9%. Take `O=c1c2ccccc2nc(/C=C/c2ccc(O)cc2)n1-c1cccc(O)c1`: the “activity change, negative = killing” value was -17.3%. The same measure, in the same setting: the same measure for `Cc1ccc(C(c2nnnn2Cc2ccccc2)N2CC=C(c3ccc(F)cc3)CC2)cc1` (centres undefined): 6.65%.

Consider `CCn1nc(/C=C/c2ccccc2)nc2c(=O)n(C)c(=O)nc1-2`, for which the Potency was 0.146 µM (active).

Regarding `Cc1nc2ccccc2c(=O)n1-c1cc([N+](=O)[O-])cc([N+](=O)[O-])c1`, the Potency is 10.3 µM (active). Take `COC(=O)C12OCC34C(CC5C(C)=C(O)C(=O)CC5(C)C3C(O)C1O)OC(=O)C(OC(=O)/C=C(\C)C(C)C)C24` (centres undefined): the Potency was 0.579 µM (active). `C=CC1CN2CCC1CC2[C@@H](OC(=O)c1ccc(OC)cc1)c1ccnc2ccccc12` (some centres undefined): the Potency is 0.818 µM (active). In the case of `CNC(=O)Oc1cccc(-c2cn3cc(Cl)ccc3n2)c1`, the Potency was 2.05 µM (active). As for `CC1CC(C)(O)CC(C(O)CC2CC(=O)NC(=O)C2)C1=O` (centres undefined), the Potency was 0.146 µM (active). For the compound `O=[N+]([O-])c1cc([As](=O)(O)c2ccc(O)c([N+](=O)[O-])c2)ccc1O`, the Potency was 0.818 µM (active). For the compound `[Hg+][c]1ccccc1`, the Potency was 4.1 µM (active). Regarding `O=[N+]([O-])c1oc2ccc3ccccc3c2c1CCO`, the Potency is 0.0516 µM (active).

Turning to `CN1CCN(c2ccc([N+](=O)[O-])c3cccnc23)CC1`, the Potency is 1.03 µM (active).

On to `Cc1cccc(-n2c(/C=C/c3ccc([N+](=O)[O-])o3)nc3ccccc3c2=O)c1`, for which the Potency is 1.63 µM (active). In the case of `CCOc1ccc(-c2cc(C(=O)N3CCC4(CC3)OCCO4)c3ccccc3n2)cc1`, the Potency is 7.29 µM (active). Same read-out and setting: the figure for `COc1ccc(CC2NCC(O)C2OC(C)=O)cc1` (centres undefined) is 1.03 µM (active); for `COc1ccc(C[C@H]2NC[C@H](O)[C@H]2OC(C)=O)cc1` it is 0.65 µM (active); for `CCOC(=O)C1CCCN(c2ccc([N+](=O)[O-])c3nonc23)C1` (centres undefined) it is 1.16 µM (active).

Take `C[N+]12CCC(CC1)C(=C(c1ccccc1)c1ccccc1)C2`: the “activity change, negative = killing” value is -5.4%. Regarding `Cc1ncc([N+](=O)[O-])n1CCOC(N)=O`, the Potency was 3.26 µM (active). The same measure, in the same setting: the same measure for `CC1CC(C)CC(C)C(O)C(C#N)=CC=CCC(C2CCCC2C(=O)O)OC(=O)CC(O)C(C)C1` (centres undefined): 0.326 µM (active); for `COc1ccc(OC(=O)N2C/C(=C/c3ccccc3)C(=O)/C(=C\c3ccccc3)C2)cc1`: 1.16 µM (active).

With `CC1Oc2cc3c(-c4c(O)cc(O)c5c(O)c6c(cc45)OC(C)C(C)C6=O)c(O)cc(O)c3c(O)c2C(=O)C1C` (centres undefined), the Potency is 1.03 µM (active).

With `O=[N+]([O-])c1ccc(-c2ccccc2)c([As](=O)(O)O)c1`, the Potency is 0.259 µM (active). For `CCCCn1c(=O)c(C(=O)NCc2ccccc2OC)c(O)c2ccccc21`, the “activity change, negative = killing” value was -4.32%. As for `NC(=O)c1cc(N2CC2)c([N+](=O)[O-])cc1[N+](=O)[O-]`, the Potency was 0.65 µM (active). Consider `COC12C(COC(N)=O)C3=C(C(=O)C(C)=C(N)C3=O)N1CC1C2N1C` (centres undefined), for which the Potency was 5.79 µM (active). Still for that read-out and setting: the same measure for `O=[N+]([O-])c1cc([As](=O)(O)O)ccc1O`: 5.79 µM (active). As for `CC1CN(c2ccc([N+](=O)[O-])c3cccnc23)CC(C)N1` (centres undefined), the Potency is 1.3 µM (active). For the compound `CC(C)(O)C1C2OC(=O)C1C1(O)CC3OC34C(=O)OC2C14C` (centres undefined), the “activity change, negative = killing” value is 2.07%. On to `COC(COC(N)=O)C1=C(N2CC2)C(=O)C(C)=C(N2CC2)C1=O` (centres undefined), for which the Potency was 0.729 µM (active). As to `CN(c1ccccc1)c1ccc([N+](=O)[O-])c2nonc12`, the Potency was 0.41 µM (active).
